In PubChem BioAssay (NCATS):
Results filed as inconclusive are left out. Some compounds were tested as several samples or in several runs, with calls that do not always agree. Calls of active or inactive are those of the source. Unless noted, calls come from the whole dose curve; as a rule, active = well fitted curve in the direction sought with a large enough effect; inconclusive = small, poorly fitted or top-dose-only effect, or another doubt; inactive = no such curve, though single readings can be large; an effect the other way counts as inactive or inconclusive.

Key:
[1] = target: Ubiquitin carboxyl-terminal hydrolase 2 (Homo sapiens) (UniProt O75604); assay: qHTS Validation Assay for Inhibitors of Ubiquitin-specific Protease USP2a Using CHOP2 as the Reporter (AID 463106)
Chain of Ubiquitin carboxyl-terminal hydrolase 2 (Homo sapiens) (O75604 whole entry, looked up): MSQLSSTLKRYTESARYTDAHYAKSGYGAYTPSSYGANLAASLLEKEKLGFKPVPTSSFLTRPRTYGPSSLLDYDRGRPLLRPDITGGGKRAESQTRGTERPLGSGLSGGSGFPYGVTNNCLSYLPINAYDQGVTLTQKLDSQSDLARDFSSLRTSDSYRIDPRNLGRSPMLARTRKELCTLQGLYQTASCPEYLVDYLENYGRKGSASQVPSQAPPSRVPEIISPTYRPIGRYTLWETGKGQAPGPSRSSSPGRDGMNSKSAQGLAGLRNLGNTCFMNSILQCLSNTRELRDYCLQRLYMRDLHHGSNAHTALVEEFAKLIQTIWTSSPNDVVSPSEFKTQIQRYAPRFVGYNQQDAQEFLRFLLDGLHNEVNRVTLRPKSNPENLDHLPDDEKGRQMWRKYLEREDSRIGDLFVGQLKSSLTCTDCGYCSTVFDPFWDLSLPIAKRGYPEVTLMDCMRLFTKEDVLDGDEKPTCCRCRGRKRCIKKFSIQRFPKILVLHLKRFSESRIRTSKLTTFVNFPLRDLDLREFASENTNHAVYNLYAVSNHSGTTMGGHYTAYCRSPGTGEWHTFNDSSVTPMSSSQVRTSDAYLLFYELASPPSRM
Method in brief: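 Inhibition is expressed relative to NEM as the full-inhibition control, with concentration-response curves classed by fit quality, magnitude and activity. Enzyme (USP2 core, 10nM) meets 25nM Ub-CHOP2 after compound preincubation; readings are taken at 60min.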

[2] = target: DNA polymerase III PolC-type (Bacillus subtilis (strain 168)) (UniProt P13267); assay: qHTS Validation Assay for the Inhibitors of DNA Replication in Gram-Positive Bacteria (AID 485295);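 note: reconstituted holoenzyme with PolC plus beta clamp SSB and primase; PicoGreen fluorescence of double-stranded DNA made on primed circular M13 template; series mostly up to about 57 µM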
Chain of DNA polymerase III PolC-type (Bacillus subtilis (strain 168)) (P13267 whole entry, looked up): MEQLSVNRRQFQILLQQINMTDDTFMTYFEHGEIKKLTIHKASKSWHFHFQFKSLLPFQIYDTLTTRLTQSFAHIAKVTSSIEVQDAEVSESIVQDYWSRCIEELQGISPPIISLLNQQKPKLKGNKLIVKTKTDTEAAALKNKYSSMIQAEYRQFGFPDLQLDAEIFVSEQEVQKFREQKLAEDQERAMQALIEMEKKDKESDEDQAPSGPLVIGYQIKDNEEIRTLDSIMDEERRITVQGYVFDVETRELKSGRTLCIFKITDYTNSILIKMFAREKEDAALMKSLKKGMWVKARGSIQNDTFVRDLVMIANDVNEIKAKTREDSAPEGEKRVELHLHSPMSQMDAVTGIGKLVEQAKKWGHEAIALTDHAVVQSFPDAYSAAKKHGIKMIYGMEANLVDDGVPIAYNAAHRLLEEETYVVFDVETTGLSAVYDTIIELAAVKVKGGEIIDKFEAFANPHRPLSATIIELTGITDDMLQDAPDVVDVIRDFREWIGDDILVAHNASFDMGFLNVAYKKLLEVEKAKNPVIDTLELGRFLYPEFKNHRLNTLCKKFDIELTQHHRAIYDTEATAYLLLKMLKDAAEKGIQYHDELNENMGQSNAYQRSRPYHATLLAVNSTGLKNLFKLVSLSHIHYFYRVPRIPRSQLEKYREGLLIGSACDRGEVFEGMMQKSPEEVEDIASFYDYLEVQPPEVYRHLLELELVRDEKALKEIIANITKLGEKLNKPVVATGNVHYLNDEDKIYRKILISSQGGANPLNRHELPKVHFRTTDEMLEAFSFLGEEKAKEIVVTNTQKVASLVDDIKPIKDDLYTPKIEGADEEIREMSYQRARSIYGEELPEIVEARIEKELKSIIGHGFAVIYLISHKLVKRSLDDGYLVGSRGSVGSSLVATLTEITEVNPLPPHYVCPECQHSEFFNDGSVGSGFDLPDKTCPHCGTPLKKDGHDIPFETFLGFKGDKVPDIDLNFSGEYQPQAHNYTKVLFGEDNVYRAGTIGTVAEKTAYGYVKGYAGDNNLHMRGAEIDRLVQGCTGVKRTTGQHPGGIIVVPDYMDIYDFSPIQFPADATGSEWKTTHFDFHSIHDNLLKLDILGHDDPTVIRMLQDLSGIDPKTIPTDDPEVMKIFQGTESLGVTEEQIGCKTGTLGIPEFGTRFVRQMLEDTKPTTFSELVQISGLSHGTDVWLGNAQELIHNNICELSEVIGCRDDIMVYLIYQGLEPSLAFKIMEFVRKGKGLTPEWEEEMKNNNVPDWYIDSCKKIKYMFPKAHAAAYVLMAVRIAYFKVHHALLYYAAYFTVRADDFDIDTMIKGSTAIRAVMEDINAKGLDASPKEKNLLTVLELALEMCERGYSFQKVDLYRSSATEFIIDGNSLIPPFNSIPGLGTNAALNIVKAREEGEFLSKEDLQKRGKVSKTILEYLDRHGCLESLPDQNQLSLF
Method in brief: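 Primed replication of single-stranded M13Gori by a four-protein B. subtilis holoenzyme is measured at room temperature. Double-stranded product is quantified by PicoGreen fluorescence after an EDTA stop; inhibition is scaled between DMSO and EDTA controls.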

[3] = target: Tumor susceptibility gene 101 protein (Homo sapiens) (UniProt Q99816); assay: qHTS Validation Assay for Iinhibitors of HIV-1 Budding by Blocking the Interaction of PTAP/TSG101 (AID 485342; calls by dose curve)
Chain of Tumor susceptibility gene 101 protein (Homo sapiens) (Q99816 whole entry, looked up, the tested form may be a part): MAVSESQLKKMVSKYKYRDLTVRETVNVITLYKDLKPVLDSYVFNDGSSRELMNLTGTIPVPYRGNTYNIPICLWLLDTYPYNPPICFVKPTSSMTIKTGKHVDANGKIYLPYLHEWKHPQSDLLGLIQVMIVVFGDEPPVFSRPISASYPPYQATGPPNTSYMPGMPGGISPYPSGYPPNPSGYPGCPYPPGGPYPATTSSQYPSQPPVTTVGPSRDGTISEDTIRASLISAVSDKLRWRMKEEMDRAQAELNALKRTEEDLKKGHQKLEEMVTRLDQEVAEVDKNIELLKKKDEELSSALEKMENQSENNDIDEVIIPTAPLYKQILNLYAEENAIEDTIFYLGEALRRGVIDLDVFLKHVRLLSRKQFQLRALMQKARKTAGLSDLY
Method in brief: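 Fluorescence anisotropy measured PTAP-Tsg101 interaction. Final concentrations were 10 uM protein domain and 50 nM labeled peptide, equilibrated 20 min at room temperature.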

[4] = qHTS Validation Assay to Find Inhibitors of Chronic Active B-Cell Receptor Signaling (AID 485345; active = well fitted curve in the direction sought with a large enough effect in the main read-out, with a control signal flat, not every such curve was filed as active)
Method in brief: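 TMD8 ABC-DLBCL cells with dox-inducible green luciferase–IκBα fusion and red native luciferase; compounds 46 uM–3 nM, 4 h at 37C with doxycycline in 0.5% FBS IMDM. Green/red ratio normalized to basal and 10 uM MG-132.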

[5] = target: Beta-2 adrenergic receptor (Homo sapiens) (UniProt P07550); assay: qHTS validation assay of beta-arrestin-biased ligands of beta2-adrenergic receptor (AID 485366)
Chain of Beta-2 adrenergic receptor (Homo sapiens) (P07550 whole entry, looked up): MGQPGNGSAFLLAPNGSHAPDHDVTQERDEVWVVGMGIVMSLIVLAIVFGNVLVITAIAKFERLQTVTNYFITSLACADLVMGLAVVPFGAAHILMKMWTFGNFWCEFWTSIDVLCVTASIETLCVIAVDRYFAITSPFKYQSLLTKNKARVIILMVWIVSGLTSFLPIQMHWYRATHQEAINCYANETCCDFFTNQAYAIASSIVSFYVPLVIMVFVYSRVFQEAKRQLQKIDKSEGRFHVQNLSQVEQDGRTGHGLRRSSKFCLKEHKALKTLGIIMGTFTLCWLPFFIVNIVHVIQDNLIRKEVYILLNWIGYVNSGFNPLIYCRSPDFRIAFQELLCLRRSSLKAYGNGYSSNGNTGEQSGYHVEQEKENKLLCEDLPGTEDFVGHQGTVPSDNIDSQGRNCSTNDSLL
Method in brief: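 Agonism was measured as beta-arrestin recruitment to recombinant beta2-AR, releasing tTA to drive luciferase. Cells were exposed for 18 hr at 37 degrees C to a series up to 46 microM. %Activity from corrected luminescence gave concentration-response curves.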

[6] = target: Thioredoxin reductase 1, cytoplasmic (Rattus norvegicus) (UniProt O89049); assay: qHTS Assay for Substrates of Mammalian Selenoprotein Thioredoxin Reductase 1 (TrxR1) (AID 488772);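 note: series mostly up to about 57 µM; a drop in NADPH fluorescence below the no-compound background marks a TrxR1 substrate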
Chain of Thioredoxin reductase 1, cytoplasmic (Rattus norvegicus) (O89049 whole entry, looked up): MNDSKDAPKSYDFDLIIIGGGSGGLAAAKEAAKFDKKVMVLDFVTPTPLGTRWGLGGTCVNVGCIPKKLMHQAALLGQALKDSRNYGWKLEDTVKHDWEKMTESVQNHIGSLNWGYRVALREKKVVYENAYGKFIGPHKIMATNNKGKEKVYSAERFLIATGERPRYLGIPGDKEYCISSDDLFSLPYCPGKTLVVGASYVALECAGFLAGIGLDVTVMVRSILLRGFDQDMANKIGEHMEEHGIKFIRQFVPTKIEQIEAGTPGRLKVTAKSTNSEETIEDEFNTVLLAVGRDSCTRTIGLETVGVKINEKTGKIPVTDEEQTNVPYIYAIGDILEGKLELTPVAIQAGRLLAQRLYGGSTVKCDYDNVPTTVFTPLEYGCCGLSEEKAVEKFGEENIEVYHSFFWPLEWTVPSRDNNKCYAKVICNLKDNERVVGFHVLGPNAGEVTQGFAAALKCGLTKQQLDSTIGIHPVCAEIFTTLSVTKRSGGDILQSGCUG
Method in brief: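 In this dual-purpose format, potential substrates are identified from the first fluorescence read after selenite addition, not from the 8-minute delta. Rat enzyme is preincubated with NADPH and then with compound at ~22 deg C.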

[7] = target: Thioredoxin reductase 1, cytoplasmic (Rattus norvegicus) (UniProt O89049); assay: qHTS Assay for Inhibitors of Mammalian Selenoprotein Thioredoxin Reductase 1 (TrxR1) (AID 488773); conditions: Potency: inhibition;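 note: drop in NADPH fluorescence over an 8 min run after selenite addition; series mostly up to about 57 µM; nearly all actives have a fitted effect of over 40% in size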
Method in brief: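 Inhibition is scored from the loss of NADPH fluorescence between first and last reads of an 8-min kinetic run. Selenite (400 uM) was the substrate, added after 15 min compound preincubation at room temperature.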

[8] = target: Flap endonuclease 1 (Homo sapiens) (UniProt P39748); assay: qHTS Validation Assay for the Inhibitors of Human Flap endonuclease 1 (FEN1) (AID 488816)
Chain of Flap endonuclease 1 (Homo sapiens) (P39748 whole entry, looked up): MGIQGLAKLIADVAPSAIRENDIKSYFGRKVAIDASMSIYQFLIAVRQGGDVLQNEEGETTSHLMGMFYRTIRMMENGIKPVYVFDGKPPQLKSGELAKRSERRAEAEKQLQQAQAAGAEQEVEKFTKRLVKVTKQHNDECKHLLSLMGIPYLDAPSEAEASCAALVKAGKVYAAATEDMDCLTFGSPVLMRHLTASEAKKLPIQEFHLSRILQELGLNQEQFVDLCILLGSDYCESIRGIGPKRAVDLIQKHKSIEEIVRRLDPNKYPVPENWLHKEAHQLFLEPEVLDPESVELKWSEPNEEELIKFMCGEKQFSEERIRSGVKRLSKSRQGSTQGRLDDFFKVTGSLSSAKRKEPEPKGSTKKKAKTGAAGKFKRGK
Method in brief: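 Steps: add FEN1 (10 nM reagent) or buffer only; pin compounds; hold 15 min at room temperature; start with substrate, 50 nM final; read at 0 and 15 min; correct, normalize and fit a four-parameter Hill curve.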

[9] = target: M-phase phosphoprotein 8 (Homo sapiens) (UniProt Q99549); assay: qHTS Validation Assay for Inhibitors for MPP8 Chromodomain Interactions with Methylated Histone Tails (AID 488949); note: nearly all actives have a fitted effect of over 55% in size; note: potency is the fitted concentration of half-maximal effect
Method in brief: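 Disruption of the preformed MPP8–trimethyl-H3K9 peptide complex (both 50 nM, 30 min, RT) is measured after 30 min compound exposure, using AlphaScreen proximity beads; aurintricarboxylic acid titration serves as plate control.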

[10] = target: Chromobox protein homolog 1 (Homo sapiens) (UniProt P83916); assay: qHTS Validation Assay for Inhibitors of HP1-beta Chromodomain Interactions with Methylated Histone Tails (AID 488953); note: nearly all actives have a fitted effect of over 50% in size; note: potency is the fitted concentration of half-maximal effect
Chain of Chromobox protein homolog 1 (Homo sapiens) (P83916 whole entry, looked up): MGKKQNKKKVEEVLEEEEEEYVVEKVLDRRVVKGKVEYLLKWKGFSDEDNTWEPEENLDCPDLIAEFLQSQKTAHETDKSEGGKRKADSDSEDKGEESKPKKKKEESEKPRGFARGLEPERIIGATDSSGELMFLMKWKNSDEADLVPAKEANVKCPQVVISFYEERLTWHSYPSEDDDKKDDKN
Method in brief: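 AlphaScreen proximity signal from streptavidin donor and nickel chelate acceptor beads (final 10 ug/mL) after 30 min dark incubation. Compounds had 30 min at room temperature with preformed complex of 50 nM HP1-beta and 50 nM b-H3(1-18)K9me3 in PBS pH 7.4 with 0.01% Tween-20.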

[11] = target: Methanococcus maripaludis chaperonin (MmCpn) (UniProt Q6LX38); assay: High-Throughput Screening for Modulators of Cytosolic Chaperonin Activity: MmCpn Primary Screen (AID 488978);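 note: 50 nM MmCpn enzyme hydrolysing 30 µM ATP at 37 °C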
Chain of Methanococcus maripaludis chaperonin (MmCpn) (Q6LX38 1-543): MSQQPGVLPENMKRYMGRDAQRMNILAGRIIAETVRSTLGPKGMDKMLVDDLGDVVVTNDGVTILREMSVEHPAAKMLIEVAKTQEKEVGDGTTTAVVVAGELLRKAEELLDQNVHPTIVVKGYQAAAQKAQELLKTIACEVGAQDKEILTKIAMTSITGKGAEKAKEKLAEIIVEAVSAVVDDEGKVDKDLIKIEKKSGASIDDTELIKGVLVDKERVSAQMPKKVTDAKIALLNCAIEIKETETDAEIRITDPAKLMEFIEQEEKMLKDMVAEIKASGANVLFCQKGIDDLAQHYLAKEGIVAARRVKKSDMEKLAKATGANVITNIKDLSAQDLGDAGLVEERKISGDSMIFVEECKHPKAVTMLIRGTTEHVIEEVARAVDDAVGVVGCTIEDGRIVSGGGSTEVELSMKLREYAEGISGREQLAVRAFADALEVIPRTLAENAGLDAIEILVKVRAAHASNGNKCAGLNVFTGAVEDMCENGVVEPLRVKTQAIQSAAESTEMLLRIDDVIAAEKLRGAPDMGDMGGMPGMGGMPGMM
Method in brief: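 Measures ATPase turnover of the M. maripaludis chaperonin (50 nM final) against 30 uM ATP over 10 min at 37C, with compound added 5 min beforehand at room temperature. ADP is quantified by HTRF immunodetection.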

[12] = target: D(1A) dopamine receptor (Homo sapiens) (UniProt P21728); assay: HTS Assay for Allosteric Agonists of the Human D1 Dopamine Receptor: Primary Screen for Agonists (AID 488981)
Method in brief: (§1)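 Tetracycline-induced HEK293 T-REx cells force-coupled to calcium signalling were incubated overnight at 30 C and dye-loaded at room temperature. Calcium flux over 180 s after compound addition flagged agonists; a further 180 s read after EC20 dopamine flagged potentiators.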

[13] = target: D(1A) dopamine receptor (Homo sapiens) (UniProt P21728); assay: HTS Assay for Allosteric Agonists of the Human D1 Dopamine Receptor: Primary Screen for Potentiators (AID 488982)
Method in brief: as §1

[14] = target: D(1A) dopamine receptor (Homo sapiens) (UniProt P21728); assay: HTS Assay for Allosteric Agonists of the Human D1 Dopamine Receptor: Primary Screen for Antagonists (AID 488983);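 note: calcium flux response to an EC80 dopamine challenge measured with no-wash dye; nearly all actives have a fitted effect of over 65% in size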; note: potency is the fitted concentration of half-maximal effect
Method in brief: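 Calcium-flux read-out in inducible HEK293 T-REx cells expressing D1, dye-loaded 30–90 min at room temperature. Kinetic reads: 180 s after compound (agonist phase), then 180 s after an EC80 dopamine challenge.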

[15] = Quantitative high throughput screen for delayed death inhibitors of the malarial parasite plastid, 48 hour incubation (AID 488752); note: nearly all actives have a fitted effect of over 65% in size; note: potency is the fitted concentration of half-maximal effect
Method in brief: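 One-generation (48 h) growth assay: a decrease in luciferase signal from an integrated reporter in P. falciparum-infected red cells (0.1% parasitemia, 2% hematocrit) after compound exposure at 37 C indicates parasite inhibition.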

[16] = target: Thyrotropin receptor (Homo sapiens) (UniProt P16473); assay: qHTS Assay for Antagonists of the Thyroid Stimulating Hormone Receptor (AID 488980); note: series mostly up to about 58 µM
Method in brief: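 Cells expressing human TSHR (HEK293) are dispensed in HBSS/HEPES containing 70 uM RO 20-1724, compound is added, then TSH at EC80 (4 nM final). Antibody in lysis buffer follows, 30 minutes at room temperature before HTRF detection.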

[17] = target: ATP-dependent 6-phosphofructokinase (Trypanosoma brucei brucei) (UniProt O15648); assay: qHTS Validation Assay to Find Inhibitors of T. brucei phosphofructokinase (AID 485368); conditions: outcome: dose series up to 57.5 µM
Chain of ATP-dependent 6-phosphofructokinase (Trypanosoma brucei brucei) (O15648 whole entry, looked up): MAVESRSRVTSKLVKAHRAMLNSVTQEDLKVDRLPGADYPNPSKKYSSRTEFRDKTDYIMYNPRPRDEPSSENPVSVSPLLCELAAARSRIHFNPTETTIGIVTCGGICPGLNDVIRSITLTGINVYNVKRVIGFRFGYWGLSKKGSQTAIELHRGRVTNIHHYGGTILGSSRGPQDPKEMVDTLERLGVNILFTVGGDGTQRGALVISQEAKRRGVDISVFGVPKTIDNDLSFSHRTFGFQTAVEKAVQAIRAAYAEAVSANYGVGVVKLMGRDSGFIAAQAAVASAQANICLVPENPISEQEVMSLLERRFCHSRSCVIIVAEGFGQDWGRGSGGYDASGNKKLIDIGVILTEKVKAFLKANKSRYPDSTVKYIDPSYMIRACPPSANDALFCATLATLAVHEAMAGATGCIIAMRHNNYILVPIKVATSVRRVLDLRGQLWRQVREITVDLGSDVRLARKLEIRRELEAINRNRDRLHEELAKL
Method in brief: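 ADP-Glo luminescence, two-step: residual ATP depleted, then ADP converted to ATP for luciferase. Enzyme 1.25 nM, F6P 0.5 mM, ATP 0.1 mM, pH 8.0 TEA buffer, 45 min RT. Curves fitted and classed by quality and efficacy.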

[18] = target: Transient receptor potential cation channel subfamily V member 1 (Homo sapiens) (UniProt Q8NER1); assay: HTS Assay for Compounds that Act as Enhancers of the Vanilloid Receptor 1 (AID 488979)
Method in brief: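 TRPV1-expressing cells loaded with Fluo-8 calcium dye; compounds added and calcium influx read kinetically for 3 min (agonist phase), then capsaicin at EC20 added and read 2 min more for enhancement. Fluorescence ex 480/em 520 nm.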

[19] = Validation screen for small molecules that induce DNA re-replication in MCF 10A normal breast cells (AID 463097); note: nearly all actives have a fitted effect of over 60% in size
Method in brief: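 DNA re-replication was detected as a rise in nuclei with elevated Hoechst fluorescence after a 48 hr compound exposure of MCF 10A cells at 37 C.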

Measured: Potency

CC(=O)[C@@]1(O)CC[C@H]2[C@@H]3CCC4=CC(=O)CC[C@]4(C)[C@H]3CC[C@@]21C
not listed: [15] | [16] | [17] | [18] | [19]
inactive: all other assays above

COc1cc(C(=O)OCCCN2CCCN(CCCOC(=O)c3cc(OC)c(OC)c(OC)c3)CC2)cc(OC)c1OC
active: [15] 13.1 µM
not listed: [1] | [4] | [10] | [12] | [17] | [18] | [19]
inactive: all other assays above

NC1=NCC2c3ccccc3Cc3ccccc3N12 (stereo not given)
active: [14] 15.8 µM
not listed: [1] | [7] | [15] | [16] | [18] | [19]
inactive: all other assays above

CCN(CC)CCCN(c1ccccc1)C1Cc2ccccc2C1
not listed: [14] | [15] | [16] | [17] | [18] | [19]
inactive: all other assays above

Cc1nc2sccn2c(=O)c1CCN1CCC(=C(c2ccc(F)cc2)c2ccc(F)cc2)CC1
active: [10] 44.7 µM
28.2 µM (active) and inactive: [9]
not listed: [2] | [4] | [14] | [17] | [19]
inactive: all other assays above

COCC(=O)O[C@]1(CCN(C)CCCc2nc3ccccc3[nH]2)CCc2cc(F)ccc2[C@@H]1C(C)C
active: [15] 5.86 µM
not listed: [4] | [7] | [10] | [12] | [14] | [18] | [19]
inactive: all other assays above

COc1cc2c(cc1OC)-c1cc(=Nc3c(C)cc(C)cc3C)n(C)c(=O)n1CC2
39.8 µM (active) and inactive: [9]
active: [15] 2.62 µM | [10] 35.5 µM
not listed: [4] | [6] | [14] | [19]
inactive: all other assays above

O=C(O)CP(=O)(O)O
not listed: [1] | [2] | [18]
inactive: all other assays above

CCCCCCCC/C=C\CCCCCCCC(=O)NCc1ccc(O)c(OC)c1
not listed: [6] | [12] | [13] | [15] | [16] | [18] | [19]
inactive: all other assays above

CN1CCN(CC(=O)N2c3ccccc3C(=O)Nc3cccnc32)CC1
not listed: [7] | [10] | [12] | [13] | [17] | [19]
inactive: all other assays above

CC(C)(C)c1ccc(C(=O)CCCN2CCC(OC(c3ccccc3)c3ccccc3)CC2)cc1
not listed: [1] | [10] | [13] | [14] | [15] | [16] | [18] | [19]
inactive: all other assays above
